Test results as given in PubChem BioAssay.
Activity calls are given as the source filed them.

Key:
[1] = binders of probe aFSTL3 on microarray, primary screen, stem cell growth factor project, biochemical, small-molecule microarray, fluorescence 635/667 (AID 1064); settings: higher = more signal;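 further: measures binding of the biotinylated anti-FSTL3 antibody to printed compounds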
[2] = binders from COS7 lysate, DM2A8 probe, primary screen, torsin A project, cell lysate, small-molecule microarray, fluorescence 635/667 (AID 1065); settings: higher = more signal, COS7 lysate expressing mutant human TOR1A
[3] = binders of probe aFGF2 on microarray, primary screen, stem cell growth factor project, biochemical, small-molecule microarray, fluorescence 635/667 (AID 1067); settings: higher = more signal;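 further: measures binding of biotinylated aFGF2 protein to printed compounds on slides; z-score merges feature fluorescence and signal-to-noise across triplicate slides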
[4] = binders of probe aFGF10 on microarray, primary screen, stem cell growth factor project, biochemical, small-molecule microarray, fluorescence 635/667 (AID 1071); settings: higher = more signal;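 further: score merges 667 nm spot intensity and signal to noise from triplicate slides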
[5] = target: Neurogenic locus notch homolog protein 2 (Homo sapiens) (UniProt Q04721); test: Notch2 binders on small-molecule microarrays, primary screen, biochemical, small-molecule microarray, 635 nm fluorescence, stem cell growth factors (AID 1073); settings: Notch2 binding, higher = more signal
[6] = target: Pro-neuregulin-1, membrane-bound isoform (Homo sapiens) (UniProt Q02297); test: NRG1 binders on small-molecule microarrays, primary screen, psychiatric disease protein project, biochemical, small-molecule microarray, fluorescence 635/667 (AID 1075); settings: NRG1 binding, 635 nm fluorescence, higher = more signal;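 further: score combines 667 nm spot fluorescence with signal to noise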
Pro-neuregulin-1, membrane-bound isoform (Homo sapiens), sequence (Q02297 whole entry, looked up, the tested form may be a part, canonical isoform): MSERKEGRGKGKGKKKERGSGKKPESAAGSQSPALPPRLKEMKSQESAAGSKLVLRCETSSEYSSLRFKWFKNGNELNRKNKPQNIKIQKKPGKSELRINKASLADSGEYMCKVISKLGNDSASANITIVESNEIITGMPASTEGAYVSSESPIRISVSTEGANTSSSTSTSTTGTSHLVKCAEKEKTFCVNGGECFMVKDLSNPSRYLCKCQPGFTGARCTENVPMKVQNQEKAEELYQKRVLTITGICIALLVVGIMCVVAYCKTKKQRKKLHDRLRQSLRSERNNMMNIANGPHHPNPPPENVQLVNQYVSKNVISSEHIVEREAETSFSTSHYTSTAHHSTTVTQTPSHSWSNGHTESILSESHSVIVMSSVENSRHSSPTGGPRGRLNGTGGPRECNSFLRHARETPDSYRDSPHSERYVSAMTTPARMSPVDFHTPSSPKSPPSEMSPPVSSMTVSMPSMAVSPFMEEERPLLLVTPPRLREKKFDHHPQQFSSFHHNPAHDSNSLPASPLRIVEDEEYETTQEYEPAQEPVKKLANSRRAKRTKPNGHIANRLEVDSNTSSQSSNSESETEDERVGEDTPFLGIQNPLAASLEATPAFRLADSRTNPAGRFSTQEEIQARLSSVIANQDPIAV

[7] = tested on: Neuregulin-1 EGF-like domain; test: binders of neuregulin-1 EGF-like domain, primary screen, biochemical, small-molecule microarray, 635 nm fluorescence (AID 1081); settings: small-molecule microarray binding, higher = more signal;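 further: binding of the protein to compounds printed on small-molecule microarray slides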
[8] = FRG1 promoter luciferase signal modulators, primary screen, FRG1 inhibition for FSHD, cell-based, C2C12 myotubes, firefly/Renilla luciferase, luminescence (AID 1084); settings: higher = more signal, called active from +8 up or from −8 down
[9] = binders of probe aFST on microarray, primary screen, stem cell growth factor project, biochemical, small-molecule microarray, fluorescence 635/667 (AID 1086); settings: higher = more signal;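 further: score merges 667 nm fluorescence with signal-to-noise of each printed compound spot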
[10] = binders of probe aHhip on microarray, primary screen, stem cell growth factor project, biochemical, small-molecule microarray, fluorescence 635/667 (AID 1087); settings: higher = more signal;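 further: score merges spot fluorescence at 667nm with spot signal to noise ratio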
[11] = tested on: PRMT1 (protein arginine N-methyltransferase 1); test: PRMT1 binders on small-molecule microarrays, primary screen, biochemical, small-molecule microarray, 635 nm fluorescence (AID 1088); settings: small-molecule microarray binding, higher = more signal;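 further: binding of Prmt1 protein to compounds spotted on small-molecule microarray slides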
[12] = yeast growth modulation, basal conditions, primary screen, YJM789 clinical isolate, OD600, 24 h (AID 1089);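 further: growth of clinical yeast isolate S. cerevisiae YJM 789 seeded 1000 cells per well; test concentration not given here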; settings: S. cerevisiae YJM789 growth, higher = more signal, called active from +8 up or from −8 down
[13] = fission yeast growth modulation, primary screen, strain 972, OD600, 24 h, no modulator (AID 1090);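 further: basal condition with compound alone and no growth modifier present; test concentration not given here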; settings: S. pombe 972 growth, higher = more signal, called active from +8 up or from −8 down
[14] = S. cerevisiae growth modulation with rapamycin, primary screen, strain BY4716, OD600, 96 h (AID 1091); settings: higher = more signal, called active from +8 up or from −8 down; further: test concentration not given here
[15] = target: Torsin-1A-interacting protein 2 (Homo sapiens) (UniProt Q8NFQ8); test: LULL1 binders on small-molecule microarray, primary screen, cell lysate, human LULL1 lysate, 635/667 nm fluorescence (AID 1092); settings: hLULL1 lysate binding, 635 nm fluorescence, higher = more signal;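 further: probe is lysate of COS7 cells overexpressing human LULL1; score merges per-feature 667 nm fluorescence with signal-to-noise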
Torsin-1A-interacting protein 2 (Homo sapiens), sequence (Q8NFQ8 whole entry, looked up): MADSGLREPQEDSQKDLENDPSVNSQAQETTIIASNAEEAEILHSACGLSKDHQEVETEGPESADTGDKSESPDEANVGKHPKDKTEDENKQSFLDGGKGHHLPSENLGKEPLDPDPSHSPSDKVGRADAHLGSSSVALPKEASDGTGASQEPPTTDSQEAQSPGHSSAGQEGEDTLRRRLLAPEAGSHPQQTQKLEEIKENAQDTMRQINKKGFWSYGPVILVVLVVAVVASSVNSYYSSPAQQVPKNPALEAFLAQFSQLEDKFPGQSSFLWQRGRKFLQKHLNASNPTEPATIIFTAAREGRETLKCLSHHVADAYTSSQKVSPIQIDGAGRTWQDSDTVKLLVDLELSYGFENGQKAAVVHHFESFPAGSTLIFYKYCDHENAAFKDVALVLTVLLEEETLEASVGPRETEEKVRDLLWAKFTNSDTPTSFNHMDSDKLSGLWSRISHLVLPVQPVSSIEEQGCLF

[16] = E. coli growth modulation, two-sided OD650, primary screen, E. coli filamentation project, strain DRC41, 24 h (AID 1093); settings: OD650, 24 h, higher = more signal, called active from +8 up or from −8 down;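 further: MC1000 strain lacking acrAB efflux and sulA so SOS filamentation is blocked; test concentration not given here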
[17] = small-molecule microarray binders of probe aLefty2, primary screen, biochemical, biotinylated probe, 635/667 nm fluorescence (AID 1094); settings: higher = more signal;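 further: score merges spot fluorescence near 667 nm with spot signal-to-noise ratio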
[18] = tested on: Noggin (protein binding on small-molecule microarray); test: Noggin binders on small-molecule microarray, primary screen, biochemical, 635/667 nm fluorescence (AID 1095); settings: 635 nm fluorescence, higher = more signal;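 further: score merges 667 nm feature fluorescence with signal to noise over triplicate slides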
[19] = target: Neurogenic locus notch homolog protein 3 (Homo sapiens) (UniProt Q9UM47); test: NOTCH3 binders on small-molecule microarray, primary screen, biochemical, 635/667 nm fluorescence (AID 1096); settings: NOTCH3 binding, 635 nm fluorescence, higher = more signal
Neurogenic locus notch homolog protein 3 (Homo sapiens), sequence (Q9UM47 whole entry, looked up): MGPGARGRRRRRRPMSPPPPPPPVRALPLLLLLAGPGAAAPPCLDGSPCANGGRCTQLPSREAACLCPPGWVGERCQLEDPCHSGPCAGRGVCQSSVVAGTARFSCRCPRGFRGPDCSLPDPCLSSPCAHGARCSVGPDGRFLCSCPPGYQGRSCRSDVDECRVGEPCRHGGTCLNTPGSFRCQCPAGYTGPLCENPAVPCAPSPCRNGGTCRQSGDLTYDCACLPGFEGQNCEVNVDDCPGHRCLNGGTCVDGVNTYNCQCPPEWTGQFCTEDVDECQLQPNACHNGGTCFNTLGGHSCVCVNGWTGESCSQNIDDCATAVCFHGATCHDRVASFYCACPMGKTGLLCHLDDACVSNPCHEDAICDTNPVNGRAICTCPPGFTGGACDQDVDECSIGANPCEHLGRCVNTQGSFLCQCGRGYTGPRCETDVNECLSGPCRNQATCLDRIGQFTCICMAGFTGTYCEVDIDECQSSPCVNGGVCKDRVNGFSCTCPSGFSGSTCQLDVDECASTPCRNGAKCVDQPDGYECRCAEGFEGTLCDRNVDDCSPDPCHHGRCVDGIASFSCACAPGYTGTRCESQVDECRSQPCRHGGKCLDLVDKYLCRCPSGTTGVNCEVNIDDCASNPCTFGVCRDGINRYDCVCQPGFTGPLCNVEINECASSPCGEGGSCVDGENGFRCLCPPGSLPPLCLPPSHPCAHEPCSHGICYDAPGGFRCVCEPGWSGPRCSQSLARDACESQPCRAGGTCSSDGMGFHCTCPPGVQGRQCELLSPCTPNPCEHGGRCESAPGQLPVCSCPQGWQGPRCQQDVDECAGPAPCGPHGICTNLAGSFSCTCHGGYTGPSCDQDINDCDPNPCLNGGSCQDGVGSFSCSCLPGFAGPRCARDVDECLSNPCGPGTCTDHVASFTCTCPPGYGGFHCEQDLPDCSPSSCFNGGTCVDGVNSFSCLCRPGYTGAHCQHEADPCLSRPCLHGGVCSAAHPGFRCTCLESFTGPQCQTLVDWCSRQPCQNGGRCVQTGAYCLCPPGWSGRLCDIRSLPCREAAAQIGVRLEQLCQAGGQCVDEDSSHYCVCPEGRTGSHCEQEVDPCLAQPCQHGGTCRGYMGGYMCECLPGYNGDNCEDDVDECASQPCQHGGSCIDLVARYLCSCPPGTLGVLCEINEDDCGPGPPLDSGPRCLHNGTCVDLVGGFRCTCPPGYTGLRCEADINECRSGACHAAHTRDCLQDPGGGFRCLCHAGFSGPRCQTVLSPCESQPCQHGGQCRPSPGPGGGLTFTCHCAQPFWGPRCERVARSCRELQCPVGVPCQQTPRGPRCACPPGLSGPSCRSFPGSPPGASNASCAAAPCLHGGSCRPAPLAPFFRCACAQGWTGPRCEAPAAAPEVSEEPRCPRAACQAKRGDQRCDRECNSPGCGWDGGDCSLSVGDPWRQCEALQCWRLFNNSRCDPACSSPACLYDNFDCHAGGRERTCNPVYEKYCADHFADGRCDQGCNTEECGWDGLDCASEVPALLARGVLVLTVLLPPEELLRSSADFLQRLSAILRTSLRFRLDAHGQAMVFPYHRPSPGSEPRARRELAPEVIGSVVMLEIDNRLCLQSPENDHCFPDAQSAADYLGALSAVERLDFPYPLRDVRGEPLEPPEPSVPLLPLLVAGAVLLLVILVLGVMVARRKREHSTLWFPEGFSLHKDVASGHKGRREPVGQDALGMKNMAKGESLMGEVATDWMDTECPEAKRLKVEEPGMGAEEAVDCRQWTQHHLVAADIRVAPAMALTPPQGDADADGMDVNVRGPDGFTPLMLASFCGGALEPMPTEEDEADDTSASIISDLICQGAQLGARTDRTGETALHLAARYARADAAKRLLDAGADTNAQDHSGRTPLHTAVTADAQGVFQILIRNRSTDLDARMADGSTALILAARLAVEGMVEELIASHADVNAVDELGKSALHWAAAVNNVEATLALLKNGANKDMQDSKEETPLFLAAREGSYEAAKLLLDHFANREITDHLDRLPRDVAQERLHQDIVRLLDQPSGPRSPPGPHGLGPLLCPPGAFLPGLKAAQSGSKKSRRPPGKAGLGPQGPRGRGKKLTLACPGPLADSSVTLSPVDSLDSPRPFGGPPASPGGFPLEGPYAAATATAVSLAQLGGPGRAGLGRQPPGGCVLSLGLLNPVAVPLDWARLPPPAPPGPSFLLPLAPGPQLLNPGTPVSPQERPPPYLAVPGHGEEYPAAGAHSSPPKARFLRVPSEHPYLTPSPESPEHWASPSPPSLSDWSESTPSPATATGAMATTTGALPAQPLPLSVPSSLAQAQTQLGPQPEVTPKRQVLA

[20] = small-molecule microarray binders of probe aEGFR, primary screen, biochemical, biotinylated probe, 635/667 nm fluorescence (AID 1097); settings: higher = more signal;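 further: probe is a biotinylated anti-EGFR antibody binding compounds printed on slides; score combines fluorescence near 667 nm and signal to noise of each spot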

Q: What does the source list for `O=C1C2C=CC(C(O)c3cccc4ccccc34)N(Nc3ccccc3)C2C(=O)N1c1ccccc1` (stereo not given)?
A: composite z-score [1]: -0.0673; composite z-score [2]: 0.113; composite z-score [3]: 0.127; composite z-score [4]: 0.822; composite z-score [5]: 1.61; composite z-score [6]: 1.89; composite z-score [7]: 1.19; z-score [8]: -1.41 (inactive); composite z-score [9]: 1.55; composite z-score [10]: -0.261; composite z-score [11]: 1.56; z-score [12]: 0.487 (inactive); z-score [13]: -0.251 (inactive); z-score [14]: -0.0667 (inactive); composite z-score [15]: 3.16; z-score [16]: -1.07 (inactive); composite z-score [17]: 0.343; composite z-score [18]: 0.428; composite z-score [19]: 1.04; composite z-score [20]: -0.0271

Q: With `O=C1O[C@@H](c2ccccc2)[C@@H](c2ccccc2)N2[C@@H](c3ccc(O)cc3)[C@]3(C(=O)Nc4ccc(C#CC5=CCCCC5)cc43)[C@@H](C(=O)Nc3nc4ccccc4s3)[C@H]12` as the compound, how does the composite z-score [1] read?
A: Its composite z-score is -0.371.

Q: What about the composite z-score [2] of the same compound?
A: Its composite z-score is 0.449.

Q: What about the composite z-score [3] of the same compound?
A: The composite z-score was -0.0455.

Q: What about the composite z-score [4] of the same compound?
A: The composite z-score was 1.27.

Q: What about the composite z-score [5] of the same compound?
A: Its composite z-score is 1.5.

Q: And the composite z-score [6]?
A: The composite z-score was 1.34.

Q: And the composite z-score [7]?
A: The composite z-score was 1.18.

Q: What about the z-score [8] of the same compound?
A: Its z-score is -0.453 (inactive).

Q: What about the composite z-score [9] of the same compound?
A: The composite z-score was 0.647.

Q: And the composite z-score [10]?
A: Its composite z-score is -0.171.

Q: What about the composite z-score [11] of the same compound?
A: The composite z-score was 1.54.

Q: And the z-score [12]?
A: The z-score was 0.424 (inactive).

Q: What about the z-score [13] of the same compound?
A: The z-score was 0.015 (inactive).

Q: What about the z-score [14] of the same compound?
A: The z-score was 0.606 (inactive).

Q: And the composite z-score [15]?
A: The composite z-score was 2.86.

Q: What about the z-score [16] of the same compound?
A: The z-score was 0.481 (inactive).

Q: What about the composite z-score [17] of the same compound?
A: Its composite z-score is 0.455.

Q: And the composite z-score [18]?
A: Its composite z-score is 1.04.

Q: And the composite z-score [19]?
A: Its composite z-score is 1.04.

Q: And the composite z-score [20]?
A: Its composite z-score is 0.127.

Q: With `CCCCC(O)C1C=CC2C(=O)N(Cc3ccccc3)C(=O)C2N1n1cnnc1` (stereo not given) as the compound, how does the composite z-score [1] read?
A: Its composite z-score is -0.246.

Q: What about the composite z-score [2] of the same compound?
A: Its composite z-score is 0.095.

Q: And the composite z-score [3]?
A: Its composite z-score is 0.0311.

Q: And the composite z-score [4]?
A: Its composite z-score is 0.22.

Q: What about the composite z-score [5] of the same compound?
A: Its composite z-score is 0.225.

Q: What about the composite z-score [6] of the same compound?
A: The composite z-score was 1.1.

Q: What about the composite z-score [7] of the same compound?
A: Its composite z-score is 1.08.

Q: What about the z-score [8] of the same compound?
A: The z-score was 0.2 (inactive).

Q: And the composite z-score [9]?
A: The composite z-score was 0.437.

Q: What about the composite z-score [10] of the same compound?
A: Its composite z-score is 0.312.

Q: What about the composite z-score [11] of the same compound?
A: Its composite z-score is 0.623.

Q: What about the z-score [12] of the same compound?
A: Its z-score is -0.28 (inactive).

Q: What about the z-score [13] of the same compound?
A: Its z-score is 0.653 (inactive).

Q: And the z-score [14]?
A: The z-score was -0.335 (inactive).

Q: What about the composite z-score [15] of the same compound?
A: The composite z-score was 2.57.

Q: What about the z-score [16] of the same compound?
A: The z-score was -0.981 (inactive).

Q: And the composite z-score [17]?
A: The composite z-score was -0.103.

Q: What about the composite z-score [18] of the same compound?
A: Its composite z-score is 0.159.

Q: And the composite z-score [19]?
A: The composite z-score was 0.62.

Q: What about the composite z-score [20] of the same compound?
A: Its composite z-score is 0.035.

Q: For `C[N+](C)(C)CCCCCCNC(=O)[C@H]1C[C@H]2C(=O)N3CCC[C@H]3C(=O)N2[C@H]1c1cccc(OCCO)c1`, which composite z-score [1] is on record?
A: Its composite z-score is -0.238.

Q: And the composite z-score [2]?
A: The composite z-score was 2.05.

Q: What about the composite z-score [3] of the same compound?
A: The composite z-score was 0.0111.

Q: What about the composite z-score [4] of the same compound?
A: The composite z-score was 0.573.

Q: What about the composite z-score [5] of the same compound?
A: Its composite z-score is 0.761.

Q: What about the composite z-score [6] of the same compound?
A: The composite z-score was 0.577.

Q: What about the composite z-score [7] of the same compound?
A: Its composite z-score is 1.42.

Q: And the z-score [8]?
A: The z-score was 4.55 (inactive).

Q: What about the composite z-score [9] of the same compound?
A: Its composite z-score is 0.301.

Q: What about the composite z-score [10] of the same compound?
A: Its composite z-score is 0.154.

Q: And the composite z-score [11]?
A: The composite z-score was 1.3.

Q: And the z-score [12]?
A: The z-score was -0.811 (inactive).

Q: And the z-score [13]?
A: Its z-score is -0.486 (inactive).

Q: And the z-score [14]?
A: The z-score was 0.0309 (inactive).

Q: And the composite z-score [15]?
A: Its composite z-score is 3.24.

Q: And the z-score [16]?
A: The z-score was -0.64 (inactive).

Q: What about the composite z-score [17] of the same compound?
A: The composite z-score was 0.05.

Q: And the composite z-score [18]?
A: The composite z-score was 0.666.

Q: And the composite z-score [19]?
A: Its composite z-score is 1.08.

Q: And the composite z-score [20]?
A: The composite z-score was 0.153.
